Assay results: the supplement of paper PMC10849652
Targets with a hit are over-represented here; the source holds about 7,900 in all. About 0.6% of all pairs of compound and target were hits.

Tests used:
Assay in all cases: log2 fold change, soluble protein after heating vs DMSO (PISA); higher = thermal stabilisation; K562 cells, 10 uM, 30 min; active = over 0.2 and 3.5 SD of the protein, either way, in both replicates (recomputed)
[1] = compound: C1=CC=C(C=C1)[C@H](COC2=CC3=C(C=C2)NC(=O)N3)NC(=O)C4=CC=CN(C4=O)CC5=CC(=C(C=C5)F)F
Summary of the method: (§1)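 Quantification of soluble protein used TMTpro 16plex LC-MS/MS, with channel sums equalised. Samples were the supernatant after 21,000xg for 90 min of pooled aliquots from K562 cells (2×10^6 cells/mL) treated with 10 μM compound for 30 min, heated for 3 min over 48°C-58°C, and extracted in PBS with 0.5% NP-40 at 4°C. Values, from duplicates, describe thermal stability against control samples on a log2 fold-change scale.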

[2] = compound: CC1=C(SC2=C1C(=N[C@H](C3=NN=C(N32)C)CC(=O)N)C4=CC=C(C=C4)Cl)C
Summary of the method: as §1

[3] = compound: CC1=C2C(=CC=C1)N=C(N(C2=O)C3=CC=CC=C3C)CN4C=NC5=C(N=CN=C54)N
Summary of the method: as §1

[4] = compound: Cc1sc2c(c1C)C(c1ccc(Cl)cc1)=N[C@@H](CC(=O)OC(C)(C)C)c1nnc(C)n1-2
Summary of the method: as §1

[5] = compound: c1ccc([C@@H]2C[C@H]2NC2CCNCC2)cc1
Summary of the method: as §1

Measured: log2 fold change

MICU2 (UniProt Q8IYU8)
UniProt Q8IYU8, sequence (Q8IYU8 whole entry, looked up): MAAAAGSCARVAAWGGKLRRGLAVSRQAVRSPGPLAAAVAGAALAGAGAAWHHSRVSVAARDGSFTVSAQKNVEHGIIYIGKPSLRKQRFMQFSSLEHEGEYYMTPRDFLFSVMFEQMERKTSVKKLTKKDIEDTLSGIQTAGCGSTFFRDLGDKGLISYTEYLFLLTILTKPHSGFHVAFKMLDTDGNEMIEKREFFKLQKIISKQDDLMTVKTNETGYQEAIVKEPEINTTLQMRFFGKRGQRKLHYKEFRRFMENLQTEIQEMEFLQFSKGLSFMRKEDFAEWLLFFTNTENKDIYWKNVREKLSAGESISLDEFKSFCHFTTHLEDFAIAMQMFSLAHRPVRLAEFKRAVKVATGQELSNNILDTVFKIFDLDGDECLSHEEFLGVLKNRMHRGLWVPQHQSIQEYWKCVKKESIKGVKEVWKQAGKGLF
inactive: [1] 0.013 | [2] -0.037 | [3] -0.123 | [4] -0.029 | [5] 0.021

MAPK14 (UniProt Q16539)
UniProt Q16539, sequence (Q16539 whole entry, looked up): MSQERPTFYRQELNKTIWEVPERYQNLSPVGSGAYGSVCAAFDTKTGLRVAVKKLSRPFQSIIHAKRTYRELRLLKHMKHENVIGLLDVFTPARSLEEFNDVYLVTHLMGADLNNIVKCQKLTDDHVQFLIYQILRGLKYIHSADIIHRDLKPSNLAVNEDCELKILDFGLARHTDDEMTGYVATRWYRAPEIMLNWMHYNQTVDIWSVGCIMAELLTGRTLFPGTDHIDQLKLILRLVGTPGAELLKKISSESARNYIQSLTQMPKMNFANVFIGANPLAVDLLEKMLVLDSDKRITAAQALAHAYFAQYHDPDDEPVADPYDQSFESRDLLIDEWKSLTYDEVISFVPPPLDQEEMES
inactive: [1] -0.01 | [2] 0.153 | [3] 0.061 | [4] -0.03 | [5] -0.089

JAK3 (UniProt P52333)
UniProt P52333, sequence (P52333 whole entry, looked up): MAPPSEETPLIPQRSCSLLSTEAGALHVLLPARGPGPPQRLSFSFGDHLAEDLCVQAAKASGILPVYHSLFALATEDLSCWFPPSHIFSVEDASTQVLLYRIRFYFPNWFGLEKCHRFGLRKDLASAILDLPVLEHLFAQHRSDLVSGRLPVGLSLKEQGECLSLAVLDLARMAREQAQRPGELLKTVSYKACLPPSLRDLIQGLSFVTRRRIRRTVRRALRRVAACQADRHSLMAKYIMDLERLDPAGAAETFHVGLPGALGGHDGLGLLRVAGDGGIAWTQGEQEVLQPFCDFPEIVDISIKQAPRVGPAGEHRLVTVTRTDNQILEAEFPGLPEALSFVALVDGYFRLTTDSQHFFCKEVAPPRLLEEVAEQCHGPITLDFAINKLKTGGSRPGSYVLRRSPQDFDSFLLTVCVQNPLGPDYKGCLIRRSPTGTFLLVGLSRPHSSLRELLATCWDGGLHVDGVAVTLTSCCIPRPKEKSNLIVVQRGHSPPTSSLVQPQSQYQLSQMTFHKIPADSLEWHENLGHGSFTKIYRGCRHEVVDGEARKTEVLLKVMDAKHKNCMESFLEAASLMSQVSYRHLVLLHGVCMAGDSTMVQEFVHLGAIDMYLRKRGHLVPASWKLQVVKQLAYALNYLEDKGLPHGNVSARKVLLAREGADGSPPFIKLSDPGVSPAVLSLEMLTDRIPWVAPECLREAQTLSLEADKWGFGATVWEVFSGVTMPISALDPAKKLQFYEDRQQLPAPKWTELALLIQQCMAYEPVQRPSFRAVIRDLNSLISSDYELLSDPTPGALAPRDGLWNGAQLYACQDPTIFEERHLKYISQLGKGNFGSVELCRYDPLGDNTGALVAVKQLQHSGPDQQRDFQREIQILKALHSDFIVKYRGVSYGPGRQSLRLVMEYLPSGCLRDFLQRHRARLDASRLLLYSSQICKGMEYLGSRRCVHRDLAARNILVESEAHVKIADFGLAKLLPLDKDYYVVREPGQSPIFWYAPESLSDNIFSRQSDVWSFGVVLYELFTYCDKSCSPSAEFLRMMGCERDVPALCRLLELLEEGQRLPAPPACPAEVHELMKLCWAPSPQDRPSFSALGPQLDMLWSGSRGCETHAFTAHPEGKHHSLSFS
inactive: [1] -0.011 | [2] 0.075 | [3] -0.027 | [4] 0.009 | [5] 0.032

LNPEP (UniProt Q9UIQ6)
UniProt Q9UIQ6, sequence (Q9UIQ6 whole entry, looked up): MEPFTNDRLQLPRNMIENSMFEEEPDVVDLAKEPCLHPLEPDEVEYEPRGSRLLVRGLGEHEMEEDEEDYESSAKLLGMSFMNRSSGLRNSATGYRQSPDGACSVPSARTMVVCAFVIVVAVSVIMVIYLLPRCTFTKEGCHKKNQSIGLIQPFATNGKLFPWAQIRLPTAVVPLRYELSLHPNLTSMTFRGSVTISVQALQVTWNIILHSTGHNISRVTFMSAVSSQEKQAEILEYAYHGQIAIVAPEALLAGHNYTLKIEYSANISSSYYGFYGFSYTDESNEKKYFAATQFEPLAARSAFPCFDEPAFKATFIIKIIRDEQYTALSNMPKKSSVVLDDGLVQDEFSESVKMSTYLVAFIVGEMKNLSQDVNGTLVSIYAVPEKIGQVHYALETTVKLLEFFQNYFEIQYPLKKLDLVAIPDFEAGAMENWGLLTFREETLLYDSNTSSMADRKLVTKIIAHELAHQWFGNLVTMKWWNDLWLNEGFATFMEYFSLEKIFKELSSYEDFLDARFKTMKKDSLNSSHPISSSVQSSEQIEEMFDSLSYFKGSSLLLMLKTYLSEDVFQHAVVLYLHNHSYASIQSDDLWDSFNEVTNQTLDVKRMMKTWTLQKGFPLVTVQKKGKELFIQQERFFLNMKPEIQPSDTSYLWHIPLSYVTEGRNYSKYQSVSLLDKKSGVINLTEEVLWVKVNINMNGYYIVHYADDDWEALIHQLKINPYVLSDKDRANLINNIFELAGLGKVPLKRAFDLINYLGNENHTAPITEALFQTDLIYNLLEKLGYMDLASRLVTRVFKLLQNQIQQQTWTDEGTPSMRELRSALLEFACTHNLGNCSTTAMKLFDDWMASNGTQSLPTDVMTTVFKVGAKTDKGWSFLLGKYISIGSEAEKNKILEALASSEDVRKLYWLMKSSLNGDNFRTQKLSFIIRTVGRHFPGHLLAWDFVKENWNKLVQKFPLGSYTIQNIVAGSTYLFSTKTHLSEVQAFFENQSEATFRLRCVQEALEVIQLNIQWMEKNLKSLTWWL
inactive: [1] 0.066 | [2] 0.061 | [3] 0.001 | [4] -0.016 | [5] 0.046

KPNA1 (UniProt P52294)
inactive: [1] -0.03 | [2] -0.049 | [3] 0.079 | [4] -0.003 | [5] -0.001

MAGI1 (UniProt Q96QZ7)
UniProt Q96QZ7, sequence (Q96QZ7 whole entry, looked up): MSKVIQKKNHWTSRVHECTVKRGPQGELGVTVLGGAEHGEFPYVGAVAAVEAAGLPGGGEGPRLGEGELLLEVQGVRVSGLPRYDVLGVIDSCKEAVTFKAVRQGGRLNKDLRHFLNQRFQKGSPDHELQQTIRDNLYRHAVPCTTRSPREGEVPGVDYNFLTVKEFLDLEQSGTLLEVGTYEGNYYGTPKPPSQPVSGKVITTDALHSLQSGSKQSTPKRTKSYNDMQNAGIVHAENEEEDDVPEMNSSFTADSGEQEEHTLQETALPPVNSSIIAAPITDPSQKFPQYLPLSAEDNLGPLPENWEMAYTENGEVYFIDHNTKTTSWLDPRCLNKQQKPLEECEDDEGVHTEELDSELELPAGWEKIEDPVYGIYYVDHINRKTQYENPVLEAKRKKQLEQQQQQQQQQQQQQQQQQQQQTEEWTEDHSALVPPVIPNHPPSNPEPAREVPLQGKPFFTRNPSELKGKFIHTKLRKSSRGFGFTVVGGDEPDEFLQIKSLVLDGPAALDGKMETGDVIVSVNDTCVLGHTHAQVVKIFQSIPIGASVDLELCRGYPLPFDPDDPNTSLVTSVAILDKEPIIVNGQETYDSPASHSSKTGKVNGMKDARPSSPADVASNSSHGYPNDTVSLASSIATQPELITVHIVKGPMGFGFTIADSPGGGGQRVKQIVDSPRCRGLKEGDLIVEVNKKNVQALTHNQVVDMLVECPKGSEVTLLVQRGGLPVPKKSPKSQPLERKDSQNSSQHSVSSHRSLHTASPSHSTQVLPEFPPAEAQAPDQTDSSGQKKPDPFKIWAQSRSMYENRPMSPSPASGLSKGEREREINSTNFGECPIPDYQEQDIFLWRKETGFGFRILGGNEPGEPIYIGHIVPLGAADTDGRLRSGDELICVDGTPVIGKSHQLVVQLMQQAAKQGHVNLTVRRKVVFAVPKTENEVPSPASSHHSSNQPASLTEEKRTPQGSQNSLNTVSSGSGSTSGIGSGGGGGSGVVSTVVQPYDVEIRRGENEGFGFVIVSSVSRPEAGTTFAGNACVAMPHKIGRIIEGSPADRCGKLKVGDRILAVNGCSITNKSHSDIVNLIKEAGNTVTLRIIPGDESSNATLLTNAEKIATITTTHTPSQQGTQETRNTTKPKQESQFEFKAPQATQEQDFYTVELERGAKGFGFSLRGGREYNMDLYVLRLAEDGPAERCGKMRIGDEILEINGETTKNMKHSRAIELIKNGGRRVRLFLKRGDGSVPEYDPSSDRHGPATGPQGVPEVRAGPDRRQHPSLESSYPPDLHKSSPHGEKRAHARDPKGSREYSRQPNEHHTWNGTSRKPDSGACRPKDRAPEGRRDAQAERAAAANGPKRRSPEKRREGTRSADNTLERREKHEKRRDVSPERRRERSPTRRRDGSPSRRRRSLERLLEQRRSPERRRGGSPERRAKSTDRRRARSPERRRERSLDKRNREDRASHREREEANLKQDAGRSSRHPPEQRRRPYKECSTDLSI
inactive: [1] 0.025 | [2] -0.026 | [3] -0.005 | [4] 0.054 | [5] -0.016

MIEF1 (UniProt Q9NQG6)
UniProt Q9NQG6, sequence (Q9NQG6 whole entry, looked up): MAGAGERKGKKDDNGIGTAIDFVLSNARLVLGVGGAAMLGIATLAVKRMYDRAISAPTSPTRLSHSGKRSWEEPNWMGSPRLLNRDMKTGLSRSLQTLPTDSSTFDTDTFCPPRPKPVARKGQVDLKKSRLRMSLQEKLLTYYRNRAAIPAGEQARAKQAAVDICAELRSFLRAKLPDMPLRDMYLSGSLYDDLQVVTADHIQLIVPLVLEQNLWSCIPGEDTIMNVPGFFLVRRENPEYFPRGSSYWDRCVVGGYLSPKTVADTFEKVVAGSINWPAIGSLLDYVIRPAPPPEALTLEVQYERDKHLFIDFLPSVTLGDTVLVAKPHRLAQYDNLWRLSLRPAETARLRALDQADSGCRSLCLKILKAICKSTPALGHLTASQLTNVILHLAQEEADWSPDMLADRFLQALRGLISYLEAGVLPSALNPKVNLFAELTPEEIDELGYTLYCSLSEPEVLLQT
inactive: [1] -0.043 | [2] 0.053 | [3] 0.047 | [4] -0.024 | [5] -0.054

MIEN1 (UniProt Q9BRT3)
UniProt Q9BRT3, sequence (Q9BRT3 whole entry, looked up): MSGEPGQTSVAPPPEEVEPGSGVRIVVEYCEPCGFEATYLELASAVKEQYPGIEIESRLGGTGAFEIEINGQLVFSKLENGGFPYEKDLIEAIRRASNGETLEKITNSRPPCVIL
inactive: [1] 0.035 | [2] 0.101 | [3] 0.014 | [4] -0.097 | [5] 0.019

LMNB2 (UniProt Q03252)
inactive: [1] 0.04 | [2] 0.052 | [3] 0.062 | [4] -0.04 | [5] 0.053
